Source: PubChem
This is one part of a sample in which hits are shown more often than they occur.
RBX1-CUL1 inh = blocks human RBX1-Cullin-1 di-ubiquitin formation. P62877+Q13616. in vitro K48 di-Ub FRET, acceptor:donor ratio, 45 min. inhibition, % at 10 µM. 140,000 tested, 0.6% active; in the data active = inhibition above about 25%
Hits are given with their value; n = inactive.

SMILES	RBX1-CUL1 inh
CC(=O)Nc1nc(Cl)cn(-c2ccc(C)cc2)c1=O	n
Clc1ccc2c(NCCN3CCN(CCCN4CCN(CCNc5ccnc6cc(Cl)ccc56)CC4)CC3)ccnc2c1	n
O=C(O)c1cc2c3c(c1)C1C=CCC1C(c1ccccc1Cl)N3CC1CC=CC21 (stereo unspecified)	101
O=C(NC1CCN(Cc2ccccc2)CC1)c1cccc(F)c1	n
CCC1CN(CCC(=O)NCCCOc2cccnc2)Cc2ccc(Cl)cc2O1 (stereo unspecified)	n
O=C(O)Cc1ccccc1Sc1ccc(Cl)cc1	n
COC(=O)c1cc(NC(=O)C(OC(C)=O)c2ccccc2)cc(C(=O)OC)c1 (stereo unspecified)	n
O=C(CN1C(=O)S/C(=C\c2ccco2)C1=O)c1ccc(Br)cc1	n
Cc1ccc(C(=O)c2coc3c2C(=O)C(=O)c2ccccc2-3)cc1	n
Cc1ccccc1NC(=O)c1sc(NC(=O)c2ccncc2)c(C(=O)OC(C)C)c1C	n
COc1ccc(/C=C2\C(=O)NN(c3ccc(Br)cc3)C2=O)cc1Br	n
COc1ccc(Oc2coc3cc(OC(C)C(=O)OCC(C)C)ccc3c2=O)cc1 (stereo unspecified)	n
O=C1NN(c2cccc(Cl)c2)C(=O)/C1=C/c1ccccc1O	n
O=C1S/C(=C\c2cc(Cl)c(O)c(Cl)c2)C(=O)N1c1ccc(Cl)cc1	n
COc1ccc(OC)c(C2C(C(N)=O)C(C)=Nc3nc(-c4cccc(Cl)c4)nn32)c1 (stereo unspecified)	n
Oc1ccc(NCc2cc(Cl)ccc2OCc2ccccc2F)cc1	30
O=C(Cc1ccccc1)Nc1ccc(C(=O)NNC(=O)c2ccccc2)cc1	n
COc1ccc(S(=O)(=O)N=C2C=C(Sc3ccc(C)cc3)C(=O)c3ccccc32)cc1	n
Cc1cccn2c(CN(C)CC3CCOCC3)c(C(=O)N(C)CCc3ccccc3)nc12	n
CC1=NN(c2ccc(C)cc2)C(=O)/C1=C\c1cccnc1	82.0
NC(=O)c1ccc(-c2ccc(/C=C3/C(=O)NN(c4ccc(F)cc4)C3=O)o2)cc1	n
Nc1ccc(/C=C\c2ccc(-n3nc4ccc5c(S(=O)(=O)O)cccc5c4n3)cc2S(=O)(=O)O)c(S(=O)(=O)O)c1	67.8
CC(C)(C)c1ccc(S(=O)(=O)Nc2cc(SCC(=O)O)c(O)c3ccccc23)cc1	92.1
CCOc1c(I)cc(I)cc1/C=C1/C(=O)N(c2ccc(Cl)c(Cl)c2)N=C1C	n
COc1ccc(C(=O)Nc2ccc3nsnc3c2)cc1OC	n
SMILES	RBX1-CUL1 inh
CCOC(=O)c1ccc(N2NC(=O)/C(=C/c3ccc(OC(=O)c4cccs4)c(OC)c3)C2=O)cc1	n
O=[N+]([O-])c1cccnc1Sc1nc(-c2ccccc2)c(-c2ccccc2)[nH]1	n
O=S(=O)(O)c1ccc2c(S(=O)(=O)O)cccc2c1	n
CCOC(=O)C1(CCOC)CCN(Cc2ccc(O)c(Cl)c2)CC1	n
CC(=O)C(C(C)=O)C1=CC(=O)C(=O)c2ccccc21	103
CC1CN(Cc2cccc3ncccc23)Cc2cc(Cl)ccc2O1 (stereo unspecified)	n
COCC(=O)Nc1cnn(-c2cccc(C(=O)N(C)Cc3ccc(Oc4ccccc4)cc3)c2)c1	n
Cc1cccc2c(C(=O)O)cc(-c3ccccc3O)nc12	29
Cc1ccc(S(=O)(=O)N=C2C=C(C3C(=O)CC(C)(C)CC3=O)C(=O)c3ccccc32)cc1	n
Cc1cc(C)c(NC(=O)CSc2nnc(CNC(=O)c3ccccc3C)n2C)c(C)c1	n
COc1cc(CN(C(C)=O)c2ccc(-c3nc4ccccc4o3)cc2)ccc1OCc1c(Cl)cccc1Cl	n
CCOC(=O)C1=C(C)N=c2s/c(=C\c3cc(OC)ccc3OC)c(=O)n2C1c1ccc(OC)cc1 (stereo unspecified)	n
CC[n+]1c(/C=C/c2ccc3c(c2)c2ccccc2n3C)ccc2ccccc21	69
O=C1C=CC(Br)=CC(C(=O)/C=C/c2ccc(Cl)cc2)C1=O (stereo unspecified)	n
O=C1NN(c2ccc(I)cc2)C(=O)/C1=C\c1ccc(Br)cc1	59
C=CCNC(=O)c1cc(-c2ccc(CC)cc2)nc2ccc(Br)cc12	n
CCOc1c(/C=C2\C(=O)NN(c3ccc(Cl)c(Cl)c3)C2=O)cccc1OC	n
Cc1ccc(N2NC(=O)/C(=C/c3ccc4c(c3)n(C)c(=O)n4C)C2=O)cc1Cl	n
C=CCN1C(=O)C(CC(=O)Nc2c(C)cccc2C)SC1=Nc1ccc(Br)cc1Br (stereo unspecified)	n
CC(C(=O)O)N1C(=O)/C(=C\c2ccco2)SC1=S (stereo unspecified)	53
CCOc1ccc(C2Oc3ccccc3C3CC(c4cccs4)=NN32)cc1OCC (stereo unspecified)	n
CCCC(=O)N1CCN(S(=O)(=O)c2ccc(OC)cc2)CC1	n
Cc1c(C(=O)Nc2ccc(Nc3ccccc3)cc2)nnn1-c1ccccc1	n
c1ccc(-c2cc3ccc4cccc2n43)cc1	n
COc1ccccc1N1CCN(C(=O)c2cn(C(C)C)cc(C(=O)NCc3ccccc3)c2=O)CC1	n
SMILES	RBX1-CUL1 inh
O=C1C(=O)c2c(C(=O)c3ccccc3)coc2C=C1Br	104.0
CC(=O)Oc1ccc2occ(C(=O)c3ccccc3)c2c1	n
COc1ccc(C(=O)Oc2cccc3ccc(C)nc23)cc1Cl	n
N#CCCN(CCC#N)c1nc(N)[nH]c(=O)c1[N+](=O)[O-]	n
O=C(Nc1ccc2oc(-c3cccnc3)nc2c1)c1ccc(-c2ccccc2)o1	n
CN(CCC(=O)/C=C/c1ccc(Cl)c(Cl)c1)CCc1ccc2c(c1)OCO2	82.6
CCOC(=O)c1c(C)n(-c2ccccc2)c2ccc(OC(=O)c3ccccc3Cl)cc12	n
Cc1sc2nc(-c3ccccn3)[nH]c(=O)c2c1C	n
COc1cc(/C=C2/C(=O)N(c3ccc(S(=O)(=O)O)cc3)N=C2C)ccc1OC(=O)c1cccs1	56
Cc1ccc(N2C(=O)NC(=O)/C(=C\c3cccs3)C2=O)cc1C	n
O=C(O)c1ccc(-c2ccc(/C=c3/sc4n(c3=O)C(c3ccc(F)cc3)C3=C(N=4)c4ccccc4CC3)o2)cc1Cl (stereo unspecified)	58
Cc1ccc(N2C(=O)NC(=O)C(C=Nc3ccc(O)c(C(=O)O)c3)C2=O)cc1 (stereo unspecified)	n
C=CCOc1ccc(/C=C2\C(=O)NN(c3ccc(Cl)cc3)C2=O)cc1OC	n
CCOC(=O)C1=C(C)N=c2s/c(=C/c3cc(I)c(OC)c(OC)c3)c(=O)n2C1c1ccc(N(C)C)cc1 (stereo unspecified)	n
Cc1cccc(NC(=O)c2sc3nc(-c4cc5ccc(O)cc5oc4=O)[nH]c(=O)c3c2C)c1	63
O=C(Nc1cc2nn(-c3ccccc3)nc2cc1Cl)c1ccc(Br)cc1	n
CN1C(=O)/C(=C/c2ccc3c(c2)OCO3)SC1=Nc1ccc(C(=O)O)cc1	n
CC1CCC2C(=O)N(c3ccccc3OC(=O)c3ccc(Cl)cc3)C(=O)C2C1 (stereo unspecified)	n
CC(C)Nc1ccc2nnnn2n1	n
CCc1cc2c(cc1OC(C)=O)C(=O)c1ccccc1C2=O	n
COc1cccc(/C=C(\C#N)c2nc3ccc(C)cc3[nH]2)c1	n
CCOc1cc(CNc2ccc(N3CCCC3)cc2)cc(Cl)c1OC	63
O=C1NN(c2cccc(Cl)c2)C(=O)/C1=C\c1cc(Br)ccc1O	n
CN=C1CC=CC=C(C(=O)/C=C/c2ccc(C)cc2C)C1=O	103.0
CCOc1cc(/C=C2\SC(=Nc3cccc(Cl)c3C)NC2=O)cc(Br)c1OC	n
SMILES	RBX1-CUL1 inh
Cc1ccc(OCCCC(=O)N2CCN(c3ccccc3F)CC2)cc1	n
CCN(Cc1nccn1C)C(=O)c1ccc(NCc2ccc(C)o2)nc1	n
COc1cccc(CN2CCN(Cc3ccc(Cl)cc3)CC2CCO)c1 (stereo unspecified)	n
O=C1S/C(=C\c2ccccc2C(F)(F)F)C(=O)N1c1ccc(Cl)cc1	n
CN(Cc1ccn[nH]1)C(=O)c1ccc2oc(-c3ccc(C(F)(F)F)cc3)nc2c1	n
COc1cccc([C@@H]2Nc3ccc(C(=O)O)cc3[C@@H]3C=CC[C@@H]32)c1OC	n
COc1cc(/C=C2/C(=O)NN(c3ccc(C)c(Cl)c3)C2=O)cc(Cl)c1O	n
